Laboratory results as given in PubChem BioAssay (NCI).
The panel holds about 83,000 compounds, 20% with a hit somewhere; the sample as a whole holds those more often.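 Results are percent growth after 48 hours of single-concentration exposure. 100 means growth as in untreated cells, lower positive values show inhibition; negative values down to -100 show cell death.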 Values without a mark were called inactive. The source made the active and inactive calls.

Tested on: SW-620 colon
Assay: NCI-60 one-dose screen, 48 h (100 = growth as untreated, 0 = no growth, -100 = all killed)
Conditions: 10 µM unless noted
Procedure: Growth inhibition of the SW-620 human tumor cell line is measured as a screen for anti-cancer activity. Cells are grown in 96 well plates and exposed to the test compound for 48 hours. Compounds are tested at a single concentration, which is 10^-5 M for most compounds. The reported endpoint is percent growth (GI% or GIPRCNT), where numbers from 0 - 100% represent growth inhibition, and numbers from -100% - 0 represent cell death. For example, a value of 40 represents 60% growth inhibition. A value of 0 means no net growth occurred over the course of the experiment. A value of -40 indicates 40% of cells at the beginning of the experiment died by the end of the experiment. A value of -100 means all cells are dead at the end of the experiment.
NCI-60 Human Tumor Cell Lines Screen was performed using the standard one-dose NCI protocol, which is described in more detail at https://dtp.cancer.gov/discovery_development/nci-60/default.htm.
Compounds with GIPRCNT values below 10 were considered active. Activity score was based on GIPRCNT using the following formula: […]
Score is 0 for GIPRCNT values of 100 or above, 50 for GIPRCNT values of 0, and 100 for GIPRCNT values of -100.

| Structure (SMILES) | growth |
| --- | --- |
| C/C(=C\c1csc(C)n1)[C@@H]1C[C@@H]2O[C@]2(C)CCC[C@H](C)[C@H](O)[C@@H](C)C(=O)C(C)(C)[C@@H](O)CC(=O)N1 | -98.6% (active) |
| Nc1c(C(=O)Nc2cccc(C(F)(F)F)c2)sc2nc3c(cc12)C(O)CCC3 (stereo not given) | 33.1% |
| O=S(=O)(NCCCNc1nccc(-c2c(-c3ccc(O)cc3)nc3sccn23)n1)c1ccc(F)cc1 | 9.69% (active) |
| CCC(=O)Oc1ccc2c(c1)CC[C@@H]1[C@@H]2CC[C@]2(C)C[C@H](OC(=O)CC)C[C@@H]12 | 48.2% |
| COc1cc(OC)c(C(=O)/C=C/c2ccc(C#N)cc2)c(OC)c1 | 9.15% (active) |
| CC(=O)Nc1nc(C(=O)N2N=C(C)/C(=C/c3ccc(Cl)cc3)C2=O)cs1 | 109% |
| COC1=CC(c2ccc[nH]2)=N/C1=C\c1[nH]c(C)c(C(=O)CCCCC(=O)Nc2ccccc2)c1C | -87.8% (active) |
| COc1cc(Cn2c(SCC(=O)Nc3cc(OC)c(OC)c(OC)c3)nc3ccccc3c2=O)cc(OC)c1OC | 91.7% |
| C=C1C(=O)O[C@H]2[C@H]1CC/C(Cn1cc(-c3ccsc3)nn1)=C\CC[C@@]1(C)O[C@@H]21 | -71.3% (active) |
| COc1ccc(N=C2NN=C(c3ccc(F)cc3)CS2)cc1OC | 98.6% |
| O=C(Nc1cc(C(F)(F)F)cc(C(F)(F)F)c1)Nc1ccc(OCc2nnc(-c3ccc(Cl)cc3)o2)c(F)c1 | 22.8% |
| COc1ccc(S(=O)(=O)NCCNc2nccc(-c3c(-c4ccccc4)nc4sccn34)n2)cc1 | 36.5% |
| COc1ccc(NC(=O)/N=c2\oc3c(OC)cccc3cc2-c2cc3ccccc3[nH]2)cc1 | 70.3% |
| O=S(=O)(NCCCNc1cc(-c2cn(-c3ccccc3)nc2-c2cccc(O)c2)ccn1)c1ccc(Br)cc1 | 10.7% |
| COc1ccc(NC(=O)CSc2nc3ccc(Cl)cc3c(=O)n2-c2ccccc2C(F)(F)F)c(OC)c1OC | 94% |
| Cc1ccc(Nc2ncnc3c2sc2ncccc23)cc1 | 99.8% |
| COc1ccc(C2CC(c3cccs3)=NN2c2ccc(S(=O)(=O)NC(=O)Nc3ccc(C)cc3)cc2)cc1 (stereo not given) | 106% |
| CCN(CC)P(=O)(N(CC)CC)N(CCCSC/C=C(\C)CC/C=C(\C)CCC=C(C)C)CCCN1CCN(C)CC1 | 101% |
| COc1cccc(NC(=O)Cn2cc3c(=O)oc4ccccc4c3n2)c1 | 103% |
| COc1cc(NS(C)(=O)=O)ccc1Nc1c2ccc([N+](=O)[O-])cc2nc2c(C)cccc12 | 18.8% |

| Structure (SMILES) | growth |
| --- | --- |
| COc1ccc(Cn2cc(COc3cc(/C=C/C(=O)c4cc(OC)c(OC)c(OC)c4)ccc3OC)nn2)cc1 | 19.8% |
| CCCCCCCCCCCCCCCCC(Br)C(=O)O (stereo not given) | 116% |
| Cc1cc2c(c(=O)o1)C(c1ccc(OC(=O)N3CCOCC3)cc1)C(C#N)=C(N)O2 (stereo not given) | 108% |
| CC(=O)Nc1ccc(S(=O)(=O)N2C(=O)CCC2C(=O)Nc2ccc(Br)cc2)cc1 (stereo not given) | 38.2% |
| Cc1oc2ncnc(Nc3ccccc3)c2c1C(=O)NCCO | 95.1% |
| COc1cc(OC)c(C(=O)/C=C/c2cccc(C#N)c2)c(OC)c1 | 6.58% (active) |
| CCCCCC/C=C\CCCCCCCCOc1ccc(CCOP(=O)(O)OCC[N+](C)(C)C)cc1 | 93.2% |
| COc1cc(-c2cc(/C=C3\CCCCC3=O)[nH]n2)cc(OC)c1OC | 101% |
| CC(=O)OC[Si](C)(C)c1ccccc1 | 101% |
| C=C1C(=O)O[C@H]2[C@H]1CC/C(COC(=O)NCc1cc(OC)c(OC)c(OC)c1)=C\CC[C@@]1(C)O[C@@H]21 | 15.6% |
| CS(=O)(=O)N(c1cc(-c2ccc3ncnc(Nc4cccc(Cl)c4)c3c2)cnc1Cl)S(C)(=O)=O | 20.4% |
| N#Cc1ccc(NC(=O)c2ccc3cccnc3c2O)cc1 | 23.1% |
| COc1cccc(-n2cc(-c3nc(Cl)c4ccccc4n3)nn2)c1 | 110% |
| COc1cc(NCCN=C(N)NC(N)=NC(C)C)c2ncccc2c1 | 88.4% |
| CCn1cc(C(=O)O)c(=O)c2cc(F)c(N3CCN(S(=O)(=O)c4ccc(Cl)cc4Cl)CC3)cc21 | 16.4% |
| CCN(CC)CCCNc1nc(C)cc(Nc2ccc3nc(C)cc(N)c3c2)n1 | 117% |
| O=[N+]([O-])c1cccc(-c2cc(-c3cc(Br)ccc3O)[nH]n2)c1 | 28.1% |
| COc1cc2nc(Cl)nc(NCCO)c2cc1OC | 104% |
| CC1Cc2c(N(C)C)ncnc2N(C)c2ccc(O)cc21 (stereo not given) | 63.5% |
| O=C1C2=C(C(=O)c3c(O)ccc(O)c31)N(c1cccnc1)Cc1ccccc1O2 | -45.9% (active) |
